Measured values reported in PubChem BioAssay (NCI).
The panel holds about 83,000 compounds, 20% with a hit somewhere; the sample as a whole holds those more often.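 Single-dose data. Exposure time 48 hours. Values below 10 considered active.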 A number with no mark means an inactive call. Activity calls are given as the source filed them.

The molecules below were run on NCI-H23 lung (assay: NCI-60 one-dose screen, 48 h (100 = growth as untreated, 0 = no growth, -100 = all killed)). Conditions: 10 µM unless noted.
Method: Growth inhibition of the NCI-H23 human Non-Small Cell Lung tumor cell line is measured as a screen for anti-cancer activity. Cells are grown in 96 well plates and exposed to the test compound for 48 hours. Compounds are tested at a single concentration, which is 10^-5 M for most compounds. The reported endpoint is percent growth (GI% or GIPRCNT), where numbers from 0 - 100% represent growth inhibition, and numbers from -100% - 0 represent cell death. For example, a value of 40 represents 60% growth inhibition. A value of 0 means no net growth occurred over the course of the experiment. A value of -40 indicates 40% of cells at the beginning of the experiment died by the end of the experiment. A value of -100 means all cells are dead at the end of the experiment.
NCI-60 Human Tumor Cell Lines Screen was performed using the standard one-dose NCI protocol, which is described in more detail at https://dtp.cancer.gov/discovery_development/nci-60/default.htm.
Compounds with GIPRCNT values below 10 were considered active. Activity score was based on GIPRCNT using the following formula: […]
Score is 0 for GIPRCNT values of 100 or above, 50 for GIPRCNT values of 0, and 100 for GIPRCNT values of -100.

For `CN1CCN(CCCOc2ccc3nc(Nc4cc(Cl)cc(Cl)c4)ccc3c2)CC1`, the growth was -40.7% (active).
With `CCCCN1CCN(c2ccc3nc(-c4ccc5nc(-c6ccc(OCC)c(OCC)c6)[nH]c5c4)[nH]c3c2)CC1` the growth was -55.9% (active).
With `CC(=[N-])N1CCC[C@@H](Nc2c3ccccc3nc3ccccc23)C1.[Cl][Pt].[NH-]CCC[NH-]` the growth was -2.65% (active).
`O=[N+]([O-])c1ccc2[nH]cc(-c3c4ccsc4cc4[nH]c5ccc([N+](=O)[O-])cc5c34)c2c1` was tested, and the growth was 7.93% (active).
In the case of `C=C(C=O)C1CCC2(C(=O)O)CCC3(C)C(CCC4C5(C)CCC(O)C(C)(C)C5CCC43C)C12` (stereo not given), the growth is reported as -52.1% (active).

Point of comparison: `O=C(/C=C/C12c3ccccc3C(c3ccccc31)C1C(=O)N(c3ccccc3)C(=O)C12)c1ccc(Cl)cc1` (stereo not given), growth 17.2%. Against it:
- Cc1c(C(N)=O)sc2nc(C)n(/N=c3\scc(-c4ccccc4)n3Cc3ccccc3)c(=O)c12 — higher, 20.5%
- Cc1cc2c(F)c(Oc3ncnc(Nc4ccc(N5C[C@@H](C)N[C@@H](C)C5)cc4)c3C#N)cc(F)c2[nH]1 — higher, 75%
- O=C(Nc1ccccc1Cl)OCCN1CCOCC1 — higher, 99.7%
- COc1ccc2c(c1)/C(=C\c1sc(=S)[nH]c1O)C(C(=O)O)=N2 — higher, 99.1%
- CN1CCN(C(=O)[C@@]2(C)CC[C@]3(C)CC[C@]4(C)C(=CC[C@@H]5[C@@]6(C)C/C(=C/c7ccncc7)C(=O)C(C)(C)[C@@H]6CC[C@]54C)[C@@H]3C2)CC1 — higher, 59.3%
- CC(C)OC(=O)NNC(=O)c1ccncc1 — higher, 105%
- COc1ccc(/C=C(\C#N)n2nnc3ccccc32)cc1 — lower, 15.1%
- CCOC(=O)N1CCc2c(sc3c2C(=O)N[C@H](c2ccc(OC)cc2)N3)C1 — higher, 103%
- NS(=O)(=O)Oc1ccc(-c2sc3cc(O)ccc3c2C(=O)c2ccc(OCCN3CCCCC3)cc2)cc1 — higher, 88%
- CCc1nc2ccccc2[nH]1 — higher, 104%
- Cn1nnnc1-c1ccc(N)cc1 — higher, 88.7%
- N#Cc1c(N)nc2c(nnn2-c2cccc(Br)c2)c1N — higher, 89.5%
- Cc1cnc(Nc2ccc(N3CCN(C)CC3)cc2)nc1Nc1ccc(Cl)c(NS(=O)(=O)C(C)(C)C)c1 — higher, 18.9%
- CC(=O)Nc1cccc(C2=CC(c3ccc(C)cc3)n3ncnc3N2)c1 (stereo not given) — higher, 97.4%
- Cc1nc(Nc2ccc(NC(=S)Nc3ccccc3)cc2)c2ccccc2n1 — higher, 91.6%
- Nc1ccc(-c2cc3c(Nc4ccc(OCc5cccc(F)c5)c(Cl)c4)ncnc3s2)cc1 — higher, 68.6%
- CC1=CC(=O)C(C(C)C)=CC1=Nc1cc(Br)c(O)c(Br)c1 — higher, 25.7%
- COc1ccc(C(=O)/C=C/c2cc3c(c(OC)c2)OCC(=O)N3)cc1 — higher, 58.5%
- COc1cccc(-c2cnco2)c1OCc1c(C)c(COc2c(OC)cccc2-c2cnco2)c(C)c(COc2c(OC)cccc2-c2cnco2)c1C — higher, 71.5%
- C[N+](C)(C)CCOC(OCC[N+](C)(C)C)(c1ccccc1)c1ccccc1 — higher, 99.8%
- C=C1C(=O)O[C@H]2[C@H]1CC/C(Cn1cc(CNCCc3c[nH]c4ccc(Cl)cc34)nn1)=C\CC[C@@]1(C)O[C@@H]21 — higher, 92.9%
- O=C1C=CC(=Nc2cc(Br)c(O)c(Br)c2)C=C1 — higher, 78.1%
- CCOC(=O)c1sc2ccc(NCc3nc[nH]c3C)cc2c1NC(=O)c1cc(OC)c(OC)c(OC)c1 — higher, 85.7%
- COc1ccc(N=c2nc3sc4cc(Cl)ccc4n3c(N)c2C#N)cc1 — higher, 66.5%
- C=C(C)[C@@H]1CC[C@@]2(C(=O)O)CC[C@]3(C)C(CCC4[C@@]5(C)CCC(OS(=O)(=O)c6ccccc6)C(C)(C)C5CC[C@]43C)C12 (stereo not given in full) — higher, 37.2%
- COc1cc(/C=C/C(=O)c2ccc(Nc3nc(Nc4ccccc4)nc(Nc4ccc(Cl)cc4)n3)cc2)cc(OC)c1OC — lower, 15.5%
- CCN1CCN(c2ccc(Nc3cc(-c4cccnc4Nc4c(Cl)c(OC)cc(OC)c4Cl)ncn3)cc2)CC1 — higher, 63.8%
- OC(CBr)c1ccnc2ccccc12 (stereo not given) — higher, 96.8%
- c1ccc2c(c1)ncn2-c1nc2ccccc2n2c1nc1ccccc12 — higher, 67.1%
- Cc1c(C(=O)O)nnn1-c1nccs1 — higher, 94.5%
- CO/C(=C1/NC(=O)C(Cc2ccc(O)c(Br)c2)N(C)C(=O)C(C)NC(=O)CCC/C=C(\C)CCC(C)OC1=O)c1ccccc1 (stereo not given) — higher, 25.1%
- Cc1[nH]c(-c2nc3ccccc3[nH]2)c(C)c1C(=O)NNc1ccc(Cl)cc1 — higher, 91%
- C[C@@H](C[C@H](CCOCc1cccnc1)c1ccccc1)c1cc2ccccc2o1 — higher, 90.7%
- O=c1[nH]c(=O)n(C2CC(O)C(CO)O2)cc1CO (stereo not given) — higher, 41.6%
